SMARCA2 activ: activators of SMARCA2 function; MG213 cells, MMTV-luciferase reporter, dexamethasone, overnight; 370,000 compounds, 1% hits; activation, % at 9.1 µM; in the data active = activation above about 7.8%
Rtt109 Vps75: C. albicans Rtt109 histone acetyltransferase inhibition; Q5AAJ8; purified Rtt109/Vps75, ThioGlo CoA-SH fluorescence, 4 h; inhibition, % at 34.9 µM; 330,000 compounds, 0.16% hits;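 active = inhibition of at least 50% in every replicate; inconclusive = best replicate reaches 50% inhibition but some replicates fall short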
Target sequence (Q5AAJ8 whole entry, looked up): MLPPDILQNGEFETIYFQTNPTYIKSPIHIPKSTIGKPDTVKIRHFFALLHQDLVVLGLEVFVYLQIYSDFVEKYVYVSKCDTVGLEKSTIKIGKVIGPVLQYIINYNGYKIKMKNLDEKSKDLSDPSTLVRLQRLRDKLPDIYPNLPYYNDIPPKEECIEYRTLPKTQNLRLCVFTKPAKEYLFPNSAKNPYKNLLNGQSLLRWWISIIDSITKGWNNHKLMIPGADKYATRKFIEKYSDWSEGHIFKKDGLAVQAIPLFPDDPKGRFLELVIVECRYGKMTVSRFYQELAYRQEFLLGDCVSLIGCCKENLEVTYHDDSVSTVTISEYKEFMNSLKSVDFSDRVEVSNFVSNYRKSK
dFosB activator: enhances mouse delta FosB homodimer DNA binding. activation, % at 25 µM. purified delta FosB, TAMRA-CDK5 oligo fluorescence polarization; percent of positive-control signal above neutral wells. P13346. 340,000 compounds, 0.99% hits;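 active = mean activation above about 17%, with every replicate also reaching it, limit read from the data, passing the limit was not always enough; inconclusive = only one of the two conditions met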
Target sequence (P13346 whole entry, looked up): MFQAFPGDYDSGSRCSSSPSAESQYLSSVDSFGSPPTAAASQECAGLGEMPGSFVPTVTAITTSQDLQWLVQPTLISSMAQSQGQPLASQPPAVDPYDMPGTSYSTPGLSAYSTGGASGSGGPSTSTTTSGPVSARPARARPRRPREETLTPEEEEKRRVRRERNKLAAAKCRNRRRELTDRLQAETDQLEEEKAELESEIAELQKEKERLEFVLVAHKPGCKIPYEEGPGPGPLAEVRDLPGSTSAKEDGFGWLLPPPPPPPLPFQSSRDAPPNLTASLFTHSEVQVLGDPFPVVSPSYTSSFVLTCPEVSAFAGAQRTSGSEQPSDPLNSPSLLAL
esBAF inh: inhibitors of esBAF chromatin remodeling in mouse ES cells; Bmi1-luciferase knock-in reporter, 24 h; 100% = twice the neutral-well signal; 350,000 compounds, 2% hits; reporter increase, % at 12.5 µM; in the data active = activation above about 40%; inconclusive = no clear call, values can overlap the other calls;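 also: a rise in the Bmi1 reporter signal indicates esBAF inhibition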
Dyrk1A ADPGlo: blocks rat Dyrk1A kinase activity; 310,000 compounds, 0.43% hits; inhibition, % at 12.5 µM; ADP-Glo luminescence, NFATc1 peptide; AID 504441; Q63470; in the data active = inhibition above about 50%
CDK5 p35 inh: inhibitors of human CDK5/p35 kinase; Q00535+Q15078; Recombinant CDK5/p35, ADP-Glo luminescence, 60 min; inhibition, % at 10 µM; 330,000 compounds, 0.01% hits;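 active = highest replicate inhibition of at least 50% and at least 75% of replicates reaching 50%; inconclusive = only one of the two criteria met; inactive = both criteria failed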
Ring1 derepress: confirmation of esBAF inhibitors: Ring1 de-repression in mouse ESCs. AID 743176. fold change at 33 µM. 550 tested, under 10 active. shares compounds with esBAF inh. mouse ESC E14, Ring1 mRNA RT-qPCR fold change;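 active = Ring1 gene expression raised more than 2-fold over untreated cells in both replicates at either tested dose; inconclusive = only one replicate above 2-fold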;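 also: Ring1 transcript normalised to actin housekeeping signal by TaqMan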
Fgf4 repress: confirmation of esBAF inhibitors: Fgf4 repression in mouse ESCs; shares compounds with esBAF inh; mouse ESC E14, Fgf4 mRNA qPCR fold change; active compounds read low; Fgf4 expression fold change at 33 µM; 550 compounds, 4% hits; AID 743177;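 active = Fgf4 expression under 0.8 fold of control in both repeat measurements at one or both tested doses; inconclusive = under 0.8 fold in just a single repeat measurement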;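 also: Fgf4 transcript normalised to actin in duplex TaqMan qPCR; cells exposed to compound for 24 h before lysis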
Bmi1 derepress: esBAF inhibition confirmed by Bmi1 de-repression. shares compounds with esBAF inh. mouse ESE14 ES cells, Bmi1 mRNA qPCR fold; active compounds read high. fold change at 33 µM. 550 tested, under 10 active;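 active = Bmi1 expression fold change above 6 at either tested concentration, seen in replicate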;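 also: higher fold means more Bmi1 de-repression and stronger esBAF inhibition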
A549 tox SP: cytotoxicity in A549 cells | shares compounds with esBAF inh | plate reader | cell viability change % (negative = cytotoxic), % at 25 µM, hits read low | 550 tested, under 10 active; call rule not given here
HepG2 cytotox SP: HepG2 cell cytotoxicity at single point; AID 743189; activity change, negative = inhibition, % at 25 µM; 550 compounds, 4% hits; plate reader; active compounds read low; shares compounds with esBAF inh; in the data active = activity change below about -50%
HEK293 cytotox SP: HEK293 cell cytotoxicity at single point | plate reader | activity change, negative = inhibition, % at 25 µM, hits read low | shares compounds with esBAF inh | 550 compounds, 3% hits | AID 743190; in the data active = activity change below about -38%, passing the limit was not always enough
Hits are given with their value; 0 = inactive; ? = inconclusive; - = no result given. Most compounds without a hit are left out; they make up all but 3.2% or so of the library.

SMILES	SMARCA2 activ	Rtt109 Vps75	dFosB activator	esBAF inh	Dyrk1A ADPGlo	CDK5 p35 inh	Ring1 derepress	Fgf4 repress	Bmi1 derepress	A549 tox SP	HepG2 cytotox SP	HEK293 cytotox SP
O=C(Nc1cccc(-c2cnc3ccccc3n2)c1)c1ccco1	0	0	0	0	0	0	-	-	-	-	-	-
Cc1ccc(S(=O)(=O)NCc2ccccc2)cc1C(=O)NC1CCC(C)CC1 (configuration not stated)	0	0	0	74	0	0	0	0	0	0	0	0
Cn1c(-c2ncc(F)cc2F)cc2onc(-c3c(F)cccc3Cl)c2c1=O	0	0	0	91	0	0	0	?	0	0	0	0
O=C(c1ccncc1)N(c1ccc(N2CCOCC2)cc1)C(c1ccccc1)c1nc2ccccc2[nH]1 (configuration not stated)	0	-	-	47.8	-	-	0	0	0	0	0	0
Cc1csc(NC(=O)Nc2ccc(Cl)cc2)n1	0	0	0	60	0	0	0	0	0	0	0	0
COc1ccc(C(=O)N=c2sc3ccccc3n2C)cc1OC	0	0	0	73	0	0	0	0	0	0	0	0
COc1cccc(S(=O)(=O)Nc2ccc3c(c2)[C@@H]2C[C@@H](CC(=O)NCCc4ccccc4)O[C@@H](CO)[C@@H]2O3)c1	-	-	-	0	-	-	-	-	-	-	-	-
c1ccc(CCc2nc(-c3cccnc3)no2)cc1	0	0	0	59	0	0	0	0	0	0	0	0
Cn1c(C(=O)N/N=C/c2ccccc2)cc2ccccc21	0	0	0	64	0	0	0	0	0	0	0	0
Cc1ccc(Cl)cc1-c1cc(C(=O)NCc2ccc(C(F)(F)F)cc2)[nH]n1	0	-	-	0	-	-	-	-	-	-	-	-
COCc1ccc(C(=O)N(C)CC2CCCN(CCc3ccc(Cl)cc3)C2)o1 (configuration not stated)	0	0	0	0	0	0	-	-	-	-	-	-
CC(=O)c1ccc(OCc2cc(C(=O)N3CCC[C@H]3CO)no2)cc1	0	0	0	0	0	0	-	-	-	-	-	-
O=C(Cn1c(=O)n(-c2ccccc2)c(=O)c2sccc21)NCc1ccccc1	0	0	0	0	0	0	-	-	-	-	-	-
Cc1ccc(Cl)c2c(N=Nc3ccccc3)c(O)[nH]c12	0	0	0	58	0	0	0	0	0	0	0	0
COc1ccc(NC(=O)Nc2ccc3c(c2)C(=O)N([C@@H](C)CO)C[C@@H](C)[C@@H](CN(C)C(=O)CCCN(C)C)OCCCC[C@H](C)O3)cc1	-	-	-	0	-	-	-	-	-	-	-	-
O=C(N/N=C/c1cccs1)c1cccc2cc[nH]c12	0	0	0	56.9	0	0	0	0	0	0	0	0
Nc1cc2c(cc1Cl)-c1ccccc1C2	0	0	0	108	0	0	0	0	0	0	0	0
CC(C)NC(=O)N(C)C[C@@H]1OCCCC[C@@H](C)Oc2ccc(NS(C)(=O)=O)cc2C(=O)N([C@H](C)CO)C[C@H]1C	-	-	-	0	-	-	-	-	-	-	-	-
COc1ccccc1C(=O)NCC(=O)Nc1ccc2c(c1)CCC2	0	0	0	73	-	0	0	0	0	0	0	0
CSc1ccccc1NC(=O)c1ccc(N2CCCC2=O)cc1	0	0	0	73	0	0	0	0	0	0	0	0
c1ccc(-c2ccc3[nH]ccc3c2)cc1	0	0	0	58.7	0	0	0	0	0	0	0	0
O=C(Nc1cccc2ccccc12)c1cnccn1	0	0	0	63	0	0	0	0	0	0	0	0
COc1ccc(-c2cc3ccc(OCC(C)=O)cc3oc2=O)cc1	0	0	0	0	0	0	-	-	-	-	-	-
C/C(=N\NC(=O)c1ccc(Cn2cc(Br)cn2)o1)c1cccc(NC(=O)C(C)(C)C)c1	0	0	0	0	0	-	-	-	-	-	-	-
c1ccc(Cn2ncc3c(NCc4ccco4)ncnc32)cc1	0	0	0	0	0	0	-	-	-	-	-	-
SMILES	SMARCA2 activ	Rtt109 Vps75	dFosB activator	esBAF inh	Dyrk1A ADPGlo	CDK5 p35 inh	Ring1 derepress	Fgf4 repress	Bmi1 derepress	A549 tox SP	HepG2 cytotox SP	HEK293 cytotox SP
CCCN1CC(=O)N2C(c3ccccc3)c3[nH]c4ccccc4c3C[C@H]2C1=O (some centres not stated)	0	0	0	0	0	0	-	-	-	-	-	-
Cc1nn(Cc2c(F)c(F)c(F)c(F)c2F)c(C)c1NC(=O)c1ccc(COc2cc(Cl)ccc2Cl)cc1	0	0	0	47.0	0	0	0	0	0	0	0	0
O=C1/C(=C/c2cccc3ccccc23)CCCc2ccccc21	0	0	0	57.4	0	0	0	0	0	0	0	0
CC(c1ccccc1)c1nnc(NC(=O)Nc2ccccc2F)s1 (configuration not stated)	0	0	0	80	0	0	0	0	0	0	0	0
C[C@@H]1CCCCO[C@@H](CN(C)C(=O)NC2CCCCC2)[C@H](C)CN([C@H](C)CO)C(=O)c2cc(N(C)C)ccc2O1	-	-	-	0	-	-	-	-	-	-	-	-
O=C(Nc1ccc(SC(F)F)cc1)C12CCC(CC1)C2	0	0	0	56	0	0	0	?	0	0	0	0
CN(C)c1ccc(N=Cc2nc(-c3ccccc3)oc2OC(=O)c2cccc(Br)c2)cc1	0	0	0	63	0	-	0	0	0	0	0	0
COc1ccccc1C(=O)Nc1cccc(SC)c1	0	0	0	-	0	0	-	-	-	-	-	-
COc1cc(SC)ccc1C(=O)NCC1CCCCC1	0	0	0	65	0	0	0	0	0	0	0	0
CC(=O)Oc1ccc(-c2cc3ccccc3oc2=O)cc1	0	0	0	68.5	0	0	0	?	0	0	0	0
Nc1cc(Cl)c(N)cc1Cl	0	0	0	0	0	0	-	-	-	-	-	-
CC/C(=N\NC(=O)c1cc(C2CC2)[nH]n1)c1ccccc1	0	0	0	56	0	0	0	0	0	0	0	0
O=C(c1ccc(Cl)cc1)c1cnc(-c2ccccc2)s1	0	0	0	0	0	0	-	-	-	-	-	-
COc1ccc(-c2cnc3c(c2)C(=O)N([C@H](C)CO)C[C@H](C)[C@@H](CN(C)S(C)(=O)=O)O3)cc1	-	-	-	0	-	-	-	-	-	-	-	-

From PubChem BioAssay
